Measurements taken from the supplement of paper PMC3545927.
Some of the results follow. The true hit rate is not given.

Target: furin, P09958
Assay: furin cleavage Z-score vs untreated control; higher = more cleavage, active = 3.5 or more, inactive = 1 or less, 8 variable residues between constant flanks
Method in brief: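 Abundance of DNA freed from bead-bound 8-mer peptide–cDNA fusions by purified furin was measured as sequencing read counts after PCR adapter tagging. Cutting ran 7.5, 15 or 30 min in 0.01 ml of 50 mM HEPES pH 7.5 with CaCl2 and NaCl at 1:10 enzyme:substrate. The cleavage Z-score expresses these log counts against furin-free reactions after lowess adjustment and median absolute deviation scaling.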

Sequence of furin, P09958 (P09958 whole entry): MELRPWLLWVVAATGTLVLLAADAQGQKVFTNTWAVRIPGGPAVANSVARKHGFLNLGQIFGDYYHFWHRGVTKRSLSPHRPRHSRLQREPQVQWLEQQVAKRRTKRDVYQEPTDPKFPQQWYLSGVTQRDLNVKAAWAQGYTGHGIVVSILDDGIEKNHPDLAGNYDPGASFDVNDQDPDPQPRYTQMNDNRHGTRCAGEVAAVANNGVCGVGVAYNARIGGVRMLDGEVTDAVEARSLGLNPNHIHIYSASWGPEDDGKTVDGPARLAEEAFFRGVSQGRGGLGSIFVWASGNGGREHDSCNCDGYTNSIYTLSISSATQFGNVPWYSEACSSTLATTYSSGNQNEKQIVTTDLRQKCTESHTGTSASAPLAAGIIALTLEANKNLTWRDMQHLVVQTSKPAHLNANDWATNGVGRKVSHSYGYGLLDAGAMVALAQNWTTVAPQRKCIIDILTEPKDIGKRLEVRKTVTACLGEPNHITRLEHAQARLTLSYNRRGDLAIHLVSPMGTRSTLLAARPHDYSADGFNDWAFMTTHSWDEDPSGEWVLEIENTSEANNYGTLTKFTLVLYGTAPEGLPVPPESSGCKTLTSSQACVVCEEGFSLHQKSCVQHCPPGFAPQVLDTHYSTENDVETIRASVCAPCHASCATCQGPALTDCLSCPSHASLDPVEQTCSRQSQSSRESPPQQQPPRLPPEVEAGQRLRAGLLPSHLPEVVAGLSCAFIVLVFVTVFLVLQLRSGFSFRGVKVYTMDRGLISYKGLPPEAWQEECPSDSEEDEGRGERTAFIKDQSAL

Sequence	furin cleavage Z-score (7.5 min)	furin cleavage Z-score (15 min)	furin cleavage Z-score (30 min)
CAQYFLTRVEAGNASASA [HC584]	-0.544 (inactive)	-0.576 (inactive)	0.581 (inactive)
CADHLEFWEGAGNASASA [HC937]	0.211 (inactive)	-1.35 (inactive)	0.811 (inactive)
CATVPCHRPSAGNASASA [HC2318]	-1.23 (inactive)	0.611 (inactive)	0.585 (inactive)
CASFGSSSTSAGNASASA [HC1336]	-0.845 (inactive)	-1.34 (inactive)	0.561 (inactive)
CAPCGIVPAKAGNASASA [HC407]	0.926 (inactive)	0.441 (inactive)	0.898 (inactive)
CAITPCSGSWAGNASASA [HC1824]	-0.759 (inactive)	-0.739 (inactive)	-0.66 (inactive)
CARPKRRKPRAGNASASA [FS-3017]	6.7 (active)	9.47 (active)	8.98 (active)
CAEVITSTWVAGNASASA [HC2184]	-0.201 (inactive)	-0.151 (inactive)	0.767 (inactive)
CAMEECKQHLAGNASASA [HC31]	0.641 (inactive)	0.811 (inactive)	0.523 (inactive)
CADVPRRKRKAGNASASA [FS-1316]	7.09 (active)	7.66 (active)	8.13 (active)
CARSARRKRKAGNASASA [FS-1610]	9.41 (active)	11.4 (active)	7.56 (active)
CADIHRNKRKAGNASASA [FS-408]	0.37 (inactive)	0.486 (inactive)	2.04
CACVWRRKRKAGNASASA [FS-324]	4.9 (active)	7.08 (active)	5.25 (active)
CADVPCHRPSAGNASASA [HC2311]	0.698 (inactive)	1.24	0.271 (inactive)
CARSACQRQKAGNASASA [HC1392]	0.38 (inactive)	-0.49 (inactive)	1.17
CAPREVPCHRAGNASASA [HC2439]	-1.48 (inactive)	1.55	-0.302 (inactive)
CAWDVVCCSMAGNASASA [HC2108]	0.349 (inactive)	-0.375 (inactive)	0.29 (inactive)
CARGPRRASAAGNASASA [FS-1711]	-0.617 (inactive)	-0.431 (inactive)	-0.848 (inactive)
CARGPRARRSAGNASASA [FS-855]	7.87 (active)	7.54 (active)	4.95 (active)
CADSGGARRSAGNASASA [FS-226]	-0.625 (inactive)	-0.697 (inactive)	-0.757 (inactive)
CARGPRRRRSAGNASASA [FS-856]	11.2 (active)	10 (active)	7.78 (active)
CASTPCSAVLAGNASASA [HC2550]	-1.46 (inactive)	-0.0198 (inactive)	-0.52 (inactive)
CARAKRFASLAGNASASA [FS-2635]	4.64 (active)	6.47 (active)	8.89 (active)
CARAKRFLRKAGNASASA [FS-1992]	4.11 (active)	4.74 (active)	7.62 (active)
CARAKRNAVLAGNASASA [FS-2545]	6.45 (active)	7.8 (active)	6.91 (active)

Sequence	furin cleavage Z-score (7.5 min)	furin cleavage Z-score (15 min)	furin cleavage Z-score (30 min)
CARAKRVSWDAGNASASA [FS-1681]	-0.617 (inactive)	0.099 (inactive)	0.302 (inactive)
CASTPCSASLAGNASASA [HC2557]	0.819 (inactive)	0.0223 (inactive)	0.939 (inactive)
CARAKRFVSIAGNASASA [FS-1993]	4.74 (active)	4.17 (active)	5.92 (active)
CATTVRLRAYAGNASASA [HC928]	0.53 (inactive)	0.398 (inactive)	-0.429 (inactive)
CAVQAWKSKKAGNASASA [HC1473]	0.322 (inactive)	1.5	-0.486 (inactive)
CAREDRDVNDAGNASASA [FS-2393]	-1.02 (inactive)	-2.7 (inactive)	0.632 (inactive)
CARMMRPVSDAGNASASA [FS-1753]	-0.43 (inactive)	0.272 (inactive)	-0.677 (inactive)
CARIRRMADAAGNASASA [FS-2339]	8.4 (active)	10.5 (active)	8.11 (active)
CARDVRLVDAAGNASASA [FS-2655]	-0.899 (inactive)	-0.757 (inactive)	0.398 (inactive)
CARSGRSANAAGNASASA [FS-2522]	1.32	0.616 (inactive)	1.79
CARIRRMWNDAGNASASA [FS-2955]	3.22	2.6	4.32 (active)
CARMRRYADAAGNASASA [FS-2355]	5.77 (active)	7.7 (active)	6.66 (active)
CATDCFRKHPAGNASASA [HC452]	0.56 (inactive)	-0.196 (inactive)	1.34
CAYLKGKWVPAGNASASA [HC549]	0.545 (inactive)	-0.258 (inactive)	-0.41 (inactive)
CAMEECSQHPAGNASASA [HC1779]	-0.177 (inactive)	-0.782 (inactive)	2.64
CARKKRSTGVAGNASASA [FS-2694]	8.73 (active)	11.5 (active)	10.3 (active)
CARCRRGFGVAGNASASA [FS-1849]	0.0621 (inactive)	1.42	1.48
CARCKRGTGVAGNASASA [FS-2898]	6.24 (active)	6.78 (active)	5.78 (active)
CARCVRDCDPAGNASASA [FS-3243]	0.0718 (inactive)	1.92	2.77
CAEVVTSTGVAGNASASA [HC2236]	0.288 (inactive)	-1.6 (inactive)	-0.142 (inactive)
CARCKRGMKKAGNASASA [FS-1818]	0.324 (inactive)	0.604 (inactive)	3.09
CARCKRTVLDAGNASASA [FS-2482]	0.324 (inactive)	1.14	3.14
CARKKRTLRGAGNASASA [FS-2037]	5.12 (active)	8.31 (active)	6.62 (active)
CARCKRDCLEAGNASASA [FS-1996]	9.7 (active)	9.34 (active)	8.23 (active)
